{"source": "the supplement of paper PMC10338343", "note": "± gives the standard deviation."}
{"tested_on": "MILI (PIWIL2) piRISC loaded with piRNA #1 (26 nt)", "test": "pre-steady-state target cleavage rate (min^-1); guide: piRNA #1 5'p-UGAGGUAGUAGGUUGUAUAGUAUCCA; MIWI and MILI are mouse PIWI proteins and EfPiwi is from a freshwater sponge; tags in brackets are library labels; higher = faster piRNA-guided slicing of the target", "conditions": "auxiliary factor: 500 nM mouse GTSF1", "in_short": "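Sequencing of uncleaved targets, normalised to depth and to weakly complementary targets, was the readout of this Cleave-'n-Seq assay. A transcribed, DNA-blocked target RNA library (0.1 nM) was mixed with 1 nM active affinity-purified piRISC carrying one synthetic guide, with or without 500 nM GTSF1 partner protein, in HEPES–potassium acetate buffer at 33 °C for 0–8 or 0–960 min. Three trials were pooled, k3 was capped at 0.0001 min^-1, and a burst-and-steady-state fit gave the pre-steady-state cleavage rate.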"}
{"sequence": "GGAGACCAUACUUUACAACCUACUACCACA", "pre-steady-state target cleavage rate": "0.226 ± 0.023"}
{"sequence": "GGAGUGGAUACUAUAGAACCUAGUACCUCA", "pre-steady-state target cleavage rate": "0.00269 ± 0.0022"}
{"sequence": "GGAGACCUAUGAAUACAACCUACUACCUA", "pre-steady-state target cleavage rate": "0.00429 ± 0.0026"}
{"sequence": "GGAGACCUAUGAUUACAACCUACUCCUCA", "pre-steady-state target cleavage rate": "< 0.0001"}
{"sequence": "GGAGACCUAUGAAUACUUCCUACUACCUCA", "pre-steady-state target cleavage rate": "0.00297 ± 0.0022"}
{"sequence": "GGAGACCUAUGUAUACAACGUACUACCACA", "pre-steady-state target cleavage rate": "0.00942 ± 0.003"}
{"sequence": "GGAGACCUAUGACUACAACCUACUACCUCA", "pre-steady-state target cleavage rate": "0.00416 ± 0.0019"}
{"sequence": "GGAGACCUAUCUAUACGACCUACUACCUCA", "pre-steady-state target cleavage rate": "0.0198 ± 0.0044"}
{"sequence": "GGAGACCUUACUAAACAACCUACUACCUGA", "pre-steady-state target cleavage rate": "0.0914 ± 0.017"}
{"sequence": "GGAGUGGAUACUAUUCAACCUACUACCACA", "pre-steady-state target cleavage rate": "0.093 ± 0.0098"}
{"sequence": "GGAGACGAUUCUAUUCAACCUACUACCUCA", "pre-steady-state target cleavage rate": "0.231 ± 0.014"}
{"sequence": "GGAGACCUAUCUAUACUACCUACUUCCUCA", "pre-steady-state target cleavage rate": "0.0634 ± 0.01"}
{"sequence": "GGAGACCUAUCUAUAGAACCUACAACCUCA", "pre-steady-state target cleavage rate": "0.00275 ± 0.0025"}
{"sequence": "GGAGACCUUACUAUACAACGUACUAGCUCA", "pre-steady-state target cleavage rate": "0.0137 ± 0.0043"}
{"sequence": "GGAGACCUAUCUAUACAACCUAGAUCCUCA", "pre-steady-state target cleavage rate": "0.0047 ± 0.0021"}
{"sequence": "GGAGACCUAACUAUACAACCUAACUACCUCA", "pre-steady-state target cleavage rate": "0.00748 ± 0.0037"}
{"sequence": "GGAGACCUAUCUAUACAACCUAGCUACCUCA", "pre-steady-state target cleavage rate": "0.0218 ± 0.0062"}
{"sequence": "GGAGACGAUACUUUACUACCUACUACCUCA", "pre-steady-state target cleavage rate": "0.179 ± 0.012"}
{"sequence": "GGAGUGGAUUCUAUACUACCUACUACCUCA", "pre-steady-state target cleavage rate": "0.155 ± 0.0078"}
{"sequence": "GGAGACCUAUGUAUACAACCUAACUACCUCA", "pre-steady-state target cleavage rate": "0.00595 ± 0.0023"}
{"sequence": "GGAGACCUAUGAUUACAACCUACUAGCCUCA", "pre-steady-state target cleavage rate": "0.00776 ± 0.0028"}
{"sequence": "GGAGACCUAUGAAUACAAGCUACUUCCUCA", "pre-steady-state target cleavage rate": "0.0166 ± 0.0043"}
{"sequence": "GGAGACCUAUGAUAACAACCUACCUACCUCA", "pre-steady-state target cleavage rate": "0.00593 ± 0.003"}
{"sequence": "GGAGAGGAUACUAAAGAACCUACUACCUCA", "pre-steady-state target cleavage rate": "0.179 ± 0.0099"}
{"sequence": "GGAGACCUAUGUAUACUUGCUACUACCUCA", "pre-steady-state target cleavage rate": "0.00505 ± 0.0014"}
{"sequence": "GGAGACCUAACUAUACAACGUACUACCUGA", "pre-steady-state target cleavage rate": "0.00576 ± 0.0041"}
{"sequence": "GGAGACCAUAGUAUACAACCUUCUACCUCA", "pre-steady-state target cleavage rate": "0.0111 ± 0.0041"}
{"sequence": "GGAGACCUAUGUAUACUACGUACUACCUCA", "pre-steady-state target cleavage rate": "0.00798 ± 0.0023"}
{"sequence": "GGAGACCUAUGAUAACAACGUACUACCUCA", "pre-steady-state target cleavage rate": "0.00353 ± 0.0022"}
{"sequence": "GGAGACCUAUCUAUACAACCUACAUCCUCA", "pre-steady-state target cleavage rate": "0.0186 ± 0.0046"}
{"sequence": "GGAGACCUAUGUAUUGAACCUACUACCUCA", "pre-steady-state target cleavage rate": "0.00285 ± 0.0015"}
{"sequence": "GGAGACCUAUGAAUACAACGUACUACCUCA", "pre-steady-state target cleavage rate": "0.00541 ± 0.0019"}
{"sequence": "GGAGACCUUACUAUACUUCCUACUACCUCA", "pre-steady-state target cleavage rate": "0.127 ± 0.011"}
{"sequence": "GGAGACCUUACUAUACAACCAUCUACCUCA", "pre-steady-state target cleavage rate": "0.00422 ± 0.0032"}
{"sequence": "GGAGUGGAUAGUAUACAACCUACUUCCUCA", "pre-steady-state target cleavage rate": "0.0138 ± 0.0048"}
{"sequence": "GGAGACCUAUGUAUUCAACGUACUACCUCA", "pre-steady-state target cleavage rate": "0.00676 ± 0.0018"}
{"sequence": "GGAGACCUAUGAUUACAAGCUACAACCUCA", "pre-steady-state target cleavage rate": "0.0159 ± 0.0045"}
{"sequence": "GGAGACCUAUGAUAGCAACCUACUACCUCA", "pre-steady-state target cleavage rate": "0.00366 ± 0.0022"}
{"sequence": "GGAGACCUUACUAUACAACCUUCUUCCUCA", "pre-steady-state target cleavage rate": "0.00391 ± 0.0031"}
{"sequence": "GGAGACCUAUCUAUACACCUACUACCUCA", "pre-steady-state target cleavage rate": "0.00467 ± 0.0029"}
